Test systems include HCT-15 colon; HT29 colon; SNB-75 CNS; SNB-19 CNS; U251 CNS; PC-3 prostate; SK-MEL-5 melanoma; UACC-62 melanoma; LOX IMVI melanoma; SK-MEL-28 melanoma; SK-MEL-2 melanoma; EKVX NSCLC; SN12C renal; UO-31 renal; TK-10 renal; CAKI-1 renal; A498 renal; CCRF-CEM leukemia; MOLT-4 leukemia; ACHN renal.
Common to all, as to assay: NCI-60 one-dose screen, 48 h (100 = growth as untreated, 0 = no growth, -100 = all killed)
What all share (details): 10 µM unless noted

About 83,000 compounds went through this panel and 20% of them were active in at least one assay; those are over-represented in the sample as a whole.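 Activity criterion: percent growth below 10, measured after cells in 96-well plates were exposed to a single compound concentration for 48 hours.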 A number with no mark means an inactive call. Calls of active or inactive are those of the source.

Take `C=C1C(=O)O[C@H]2[C@H]1CC/C(COC(=O)c1cc3cc(F)ccc3[nH]1)=C\CC[C@@]1(C)O[C@@H]21`: the growth is -59.8% (active) in the test with HCT-15 colon; -53.6% (active) in the test with HT29 colon; -35.3% (active) with SNB-75 CNS; -10.2% (active) with SNB-19 CNS; -86% (active) in the test on U251 CNS; -75.2% (active) in the test with PC-3 prostate. In addition, the growth is -94.5% (active) in the test with SK-MEL-5 melanoma; -71.9% (active) in the test on UACC-62 melanoma; -87.2% (active) in the test on LOX IMVI melanoma; -77.4% (active) with SK-MEL-28 melanoma; -69% (active) in the test with SK-MEL-2 melanoma; -78.1% (active) with EKVX NSCLC. In addition, the growth in the test on SN12C renal is -42% (active); in the test on UO-31 renal, -88.1% (active); in the test with TK-10 renal it was -94.9% (active); in the test on CAKI-1 renal, -90.8% (active); in the test with A498 renal, -40.2% (active); in the test with CCRF-CEM leukemia, -31.9% (active). Also, the growth in the test on MOLT-4 leukemia was -16.2% (active).
`COc1ccc(Cl)cc1Nc1nc(C(F)(F)F)ccc1C(=O)N/N=C/c1ccccc1Cl`: the growth in the test with HCT-15 colon was 0.947% (active); with HT29 colon, 9.32% (active); in the test on SNB-75 CNS it was 50%; in the test on SNB-19 CNS it was 9.47% (active); in the test with U251 CNS it was -25.8% (active); in the test with PC-3 prostate, 5.53% (active). Further, the growth was 3.59% (active) in the test on SK-MEL-5 melanoma; 8.19% (active) in the test with UACC-62 melanoma; -13.6% (active) with LOX IMVI melanoma; 32.5% in the test on SK-MEL-28 melanoma; -7.25% (active) with SK-MEL-2 melanoma; -0.149% (active) in the test on EKVX NSCLC. The growth with UO-31 renal was 2.9% (active); in the test on TK-10 renal, 15.6%; in the test on ACHN renal, 3.39% (active); in the test on CAKI-1 renal, 11.5%; in the test with A498 renal it was 28.1%; in the test on CCRF-CEM leukemia it was 7.11% (active).
On to `CS(=O)(=O)Cc1cnc(C2OCCO2)s1`, for which the growth in the test on HCT-15 colon is 109%; in the test on HT29 colon it was 91.1%; in the test with SNB-75 CNS, 91.2%; with SNB-19 CNS, 112%; with U251 CNS it was 96.5%; with PC-3 prostate, 92.2%. The growth is 97.8% in the test on SK-MEL-5 melanoma; 106% in the test on UACC-62 melanoma; 100% with LOX IMVI melanoma; 105% with SK-MEL-28 melanoma; 122% in the test on SK-MEL-2 melanoma; 99% in the test with EKVX NSCLC. Moreover, the growth in the test with UO-31 renal is 92%; in the test with TK-10 renal it was 93.8%; with ACHN renal it was 96.8%; in the test on CAKI-1 renal, 97.7%; with A498 renal, 116%; in the test on CCRF-CEM leukemia it was 138%. Besides, in the test with MOLT-4 leukemia, the growth is 140%.
As for `COc1ccc(C2C3=C(COC3=O)N(CCO)c3cc4c(cc32)OCCO4)cc1OC` (stereo not given), the growth in the test with HCT-15 colon was 31.3%; in the test on HT29 colon it was 4.76% (active); in the test with SNB-75 CNS it was -8.37% (active); with SNB-19 CNS, 37.4%; in the test on U251 CNS it was 26.4%; with PC-3 prostate, 23.8%. In addition, the growth is 21% in the test on SK-MEL-5 melanoma; 18.1% in the test on UACC-62 melanoma; 42.1% in the test on LOX IMVI melanoma; 48.7% in the test with SK-MEL-28 melanoma; 56.5% in the test with EKVX NSCLC; 42% with SN12C renal. The growth with UO-31 renal was 66.2%; with TK-10 renal, 65.1%; in the test with ACHN renal, 42.2%; in the test with CAKI-1 renal it was 49.5%; in the test on A498 renal, -5.71% (active); with CCRF-CEM leukemia, 21.1%. The growth in the test on MOLT-4 leukemia is 55.3%.
Take `CCCCCSB(SCCCCC)c1ccccc1`: the growth in the test with HCT-15 colon is 96.8%; in the test with HT29 colon, 96.4%; in the test with SNB-75 CNS, 78.7%; in the test on SNB-19 CNS it was 96.6%; in the test with U251 CNS, 99.7%; in the test on PC-3 prostate, 97.2%. Besides, the growth in the test on SK-MEL-5 melanoma was 105%; with UACC-62 melanoma, 105%; in the test on LOX IMVI melanoma it was 96.8%; in the test with SK-MEL-28 melanoma it was 110%; in the test on SK-MEL-2 melanoma, 102%; in the test with EKVX NSCLC, 106%. Also, the growth in the test on SN12C renal is 106%; in the test with UO-31 renal it was 81.3%; in the test with TK-10 renal it was 101%; in the test with CAKI-1 renal it was 96%; in the test on A498 renal, 95.4%; in the test on CCRF-CEM leukemia, 97.4%. In the test with MOLT-4 leukemia, the growth was 96.4%.
Turning to `CN(C)c1ccc(/C=C/C(=O)c2ccc(Nc3nc(Nc4ccc(F)cc4)nc(Nc4ccc(Cl)cc4)n3)cc2)cc1`, the growth in the test on HCT-15 colon was 57%; with HT29 colon, 60.7%; with SNB-75 CNS, 76.9%; with SNB-19 CNS it was 92.7%; in the test with U251 CNS, 67.9%; with PC-3 prostate, 57.2%. The growth in the test with SK-MEL-5 melanoma was 50.2%; with UACC-62 melanoma, 75.2%; in the test on LOX IMVI melanoma, 75.6%; in the test with SK-MEL-28 melanoma, 74.3%; with SK-MEL-2 melanoma it was 52.6%; in the test with EKVX NSCLC it was 67.2%. The growth with UO-31 renal was 59.2%; in the test with TK-10 renal, 97.9%; in the test with ACHN renal it was 75.3%; with CAKI-1 renal, 70.9%; with A498 renal, 83.4%; in the test on CCRF-CEM leukemia, 4.13% (active).
Take `COc1ccc2cc(-c3cnc4nonc4n3)ccc2c1`: the growth with HCT-15 colon is 22.7%; with HT29 colon it was 13.4%; in the test on SNB-75 CNS, 15.8%; in the test on SNB-19 CNS it was 37.7%; in the test with U251 CNS, 16.9%; with PC-3 prostate it was 25.5%. The growth is 31.8% in the test with SK-MEL-5 melanoma; 2.86% (active) in the test on UACC-62 melanoma; 25.5% with LOX IMVI melanoma; 86.3% in the test with SK-MEL-28 melanoma; 16.1% in the test with EKVX NSCLC; 38.7% in the test on SN12C renal. Also, the growth is 37.7% in the test with UO-31 renal; 54.5% with TK-10 renal; 50.8% with ACHN renal; 29.7% in the test with CAKI-1 renal; 60.8% in the test with A498 renal; 8.1% (active) with CCRF-CEM leukemia. Moreover, in the test with MOLT-4 leukemia, the growth was 6.87% (active).
As to `COc1ccc(-c2oc(=O)ccc2-c2cc(OC)c(OC)c(OC)c2)cc1O`, the growth in the test with HCT-15 colon is 27.1%; in the test with HT29 colon, 3.93% (active); in the test with SNB-75 CNS it was -1.81% (active); in the test with SNB-19 CNS, 22.9%; in the test on U251 CNS, 22.7%; in the test on PC-3 prostate it was 38.1%. The growth is 12.1% with SK-MEL-5 melanoma; 21.1% in the test on UACC-62 melanoma; 44.4% with LOX IMVI melanoma; 39.3% in the test on SK-MEL-28 melanoma; 39.9% in the test with SK-MEL-2 melanoma; 49.5% in the test on EKVX NSCLC. Besides, the growth in the test on UO-31 renal is 21.9%; in the test with TK-10 renal, 61.6%; in the test on ACHN renal it was 56%; in the test with CAKI-1 renal, -11.6% (active); in the test with A498 renal, -1.78% (active); with CCRF-CEM leukemia, 4.14% (active). Besides, the growth in the test with MOLT-4 leukemia was 20.5%.
